Source: PubChem (The Scripps Research Institute Molecular Screening Center)
CHRM1 antagonist – antagonists of human M1 muscarinic receptor | P11229 | CHO-K1 hM1, Fluo-8 calcium fluorescence, ACh EC80 antagonist | inhibition, % at 3 µM | actives 1.3% (n = 360,000) | AID 588852;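 active means percent inhibition above its own plate's cutoff, namely the mean of that plate's compound wells plus 3 SD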;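 further: peak over basal fluorescence ratio during 140 s after agonist addition; 0% = ACh EC80 plus DMSO and 100% = DMSO alone without agonist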
Target sequence (P11229 whole entry, looked up): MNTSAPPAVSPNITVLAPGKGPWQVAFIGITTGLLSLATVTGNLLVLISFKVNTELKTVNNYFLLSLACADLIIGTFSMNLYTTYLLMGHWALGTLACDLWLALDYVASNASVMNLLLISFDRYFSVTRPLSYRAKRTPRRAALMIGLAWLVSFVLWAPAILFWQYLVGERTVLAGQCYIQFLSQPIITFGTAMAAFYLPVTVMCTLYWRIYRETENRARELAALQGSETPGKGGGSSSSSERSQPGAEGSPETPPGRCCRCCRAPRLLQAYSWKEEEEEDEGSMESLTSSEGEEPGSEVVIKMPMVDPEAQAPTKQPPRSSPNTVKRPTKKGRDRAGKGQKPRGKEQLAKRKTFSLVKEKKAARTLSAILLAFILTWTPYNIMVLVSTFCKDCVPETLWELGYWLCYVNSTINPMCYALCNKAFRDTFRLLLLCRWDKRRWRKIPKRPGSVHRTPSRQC
M1 PAM parental – counter-screen for M1 PAMs: effect in parental CHO-K1 cells | activation, % at 3 µM | actives 0.02% (n = 360,000) | ATP EC20, Fluo-8 calcium fluorescence; 0% at ATP EC20, 100% at ATP max | AID 602247;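 active means activation above the run cutoff, the mean activation of all test compounds plus 3 SD, cut at about 40% in these data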;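 further: peak over basal fluorescence ratio in a 140 s read after ATP addition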
M1 ag parental – M1 agonist counterscreen hit in parental CHO-K1 cells; Fluo-8 calcium fluorescence; scaled to maximal ATP response, vehicle zero; activation, % at 3 µM; actives 0.48% (n = 360,000); in the data active means activation above about 15%;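 further: untransfected CHO-K1 host cells lacking M1 receptor as counterscreen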
CHO-K1 Ca antag – nonselective inhibitor or artifact in parental CHO-K1 cells. AID 602250. ATP-induced calcium, Fluo-8 fluorescence. actives 0.6% (n = 360,000). inhibition, % at 3 µM;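 active means inhibition above a per-plate cutoff, the plate's mean sample inhibition plus 3 SD, cut at about 24% in these data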;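 further: 0% = DMSO plus EC80 ATP and 100% = DMSO alone without ATP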
CHRM1 agonist – human M1 muscarinic receptor agonism; P11229; CHO-K1 hM1, Fluo-8 calcium fluorescence, agonist mode; 0% DMSO, 100% acetylcholine EC100; actives 0.33% (n = 360,000); activation, % at 3 µM;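 active means activation above the run's mean compound activation plus 3 SD, cut at about 16% in these data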;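 further: peak over basal fluorescence ratio within a 140 s kinetic read after compound addition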
CHRM1 PAM – positive allosteric modulators of human M1 muscarinic receptor; CHO-K1 hM1, Fluo-8 calcium fluorescence, ACh EC20; 0% = ACh EC20, 100% = maximal ACh; activation, % at 3 µM; actives 0.088% (n = 360,000); P11229; in the data active means activation above about 19%, passing the limit was not always enough
Active calls of the source: *. In the library only some 2.4% were active in any assay of this set; here they are far more common.

SMILES	CHRM1 antagonist	M1 PAM parental	M1 ag parental	CHO-K1 Ca antag	CHRM1 agonist	CHRM1 PAM
CC(=O)c1ccc(N2CCN(C(=O)c3nn(C)c4c3CS(=O)(=O)c3ccccc3-4)CC2)cc1	4	-11	16*	-2	2	-4
O=S(=O)(c1ccccc1C(F)(F)F)N1CCN(c2ncnc3sccc23)CC1	29*	-12	17*	-2	0	-19
CN(C)C(=O)Nc1ccccc1CC[N+](=O)[O-]	-4	18	0	-8	-4	5
COc1ccc(C(C)=O)cc1COC(=O)C1CC(=O)N(Cc2ccccc2)C1 (stereo not drawn)	-2	11	1	0	-3	2
Cc1cccn2c(=O)c(/C=C(\C#N)C(=O)NCc3ccco3)c(N3CCCC(C)C3)nc12 (stereo not drawn)	-6	-6	1	1	-7	1
CCOC(=O)C1=CCN(S(=O)(=O)c2ccccc2C)C1c1ccccc1 (stereo not drawn)	-1	-7	1	26*	-10	7
NNC(=O)c1ccc(CSc2cccc3cccnc23)cc1	0	12	1	-21	29*	11
COc1ccc(NC(=O)N2c3ccc(OC)cc3C(C)=CC2(C)C)cc1	2	7	0	25*	-6	3
Cc1ccc(S(=O)(=O)Nc2c3ccccc3nc(=O)n2-c2ccccc2)cc1	-9	-7	1	26*	3	-4
COc1ccc(-c2csc(NC(=O)[C@H](C)N3C(=O)C4CC=CCC4C3=O)n2)cc1OC (stereo partly drawn)	12	26	7	-5	-1	-5
CCN(CC)CCOC(=O)C1(c2ccc([N+](=O)[O-])cc2)CCCC1	96*	8	0	-6	-5	-26
Fc1ccc(CCNC(=S)Nc2ccc(F)c(Cl)c2)cc1	4	-2	15	25*	-8	-18
CC(C)(C)c1ccc(C(=O)NC(=S)NCc2cccnc2)cc1	8	3	3	-5	-8	-16
O=c1oc(-c2ccccc2NS(=O)(=O)c2ccccc2)nc2ccccc12	3	-6	1	29*	-4	-1
CC(=O)Nc1ccc(S(=O)(=O)Nc2cccc3[nH]ncc23)cc1	-5	-17	13	31*	-8	6
CC(=O)Nc1ccc(S(=O)(=O)NCC(=O)OCC(=O)NCc2ccco2)cc1	-19	-30	0	28*	0	5
CCOC(=O)C1C(=O)NC(c2ccccc2)=NC1c1ccc(Br)cc1 (stereo not drawn)	1	16	1	-18	-8	5
O=C1CCC/C(=N\NC(=O)c2ccc(CSc3cccc4cccnc34)cc2)C1	-14	20	0	-12	20*	11
Cc1c(C(=O)Nc2c(F)cc(F)cc2Br)sc2ncn(CC(=O)N3CCCC3)c(=O)c12	-18	14	2	-15	2	15
Cc1cc(C)c(S(=O)(=O)c2cccc(Br)c2C)c(=O)[nH]1	0	4	1	2	2	-1
O=C(NCC(c1ccco1)N1CCCC1)c1cccc(NS(=O)(=O)c2ccc(Br)cc2)c1 (stereo not drawn)	50*	6	2	-10	-7	-23
Cc1cccc(C(=O)Oc2ccc(/C=N/NC(=O)c3ccc(O)cc3)cc2)c1	41*	-16	6	11	0	-12
O=C(Nc1ccc(S(=O)(=O)N2CCCC2)cc1)c1ccc(CN2CCc3ccccc3C2)cc1	39*	4	14	18	-8	-25
CCCCn1c(N)c(N(CCOC)C(=O)c2sc3cc(F)ccc3c2Cl)c(=O)[nH]c1=O	-6	-21	0	14	-1	7
CCN(CC)C(=O)N1CCC(NC(=O)Cc2ccccc2)CC1	-1	-6	0	26*	-1	1
SMILES	CHRM1 antagonist	M1 PAM parental	M1 ag parental	CHO-K1 Ca antag	CHRM1 agonist	CHRM1 PAM
Cc1ccc(C(=O)N2CCOCC2)cc1S(=O)(=O)N1CCCCC1	-9	3	1	-11	0	4
CC(C)C[C@H](NC(=O)N1CCn2c1nc1ccccc12)C(=O)N[C@@H](Cc1ccccc1)C(=O)O	-7	-3	0	3	-3	4
C=CCOc1ccc(/C=C/C(=O)OCC(=O)Nc2c(C)n(C)n(-c3ccccc3)c2=O)cc1	-16	-3	1	39*	-2	4
Cc1ccccc1C1=C/C(=C(\SS/C(C(=O)c2ccc(OCC(=O)O)c(Cl)c2Cl)=C2\C=C(c3ccccc3C)SS2)C(=O)c2ccc(OCC(=O)O)c(Cl)c2Cl)SS1	-17	-4	0	-16	-1	8
COc1cc(S(=O)(=O)n2ccc(C)n2)c(C)cc1C	0	17	1	-10	-5	0
CC(=O)N1CCN(C(=O)c2ccccc2NS(=O)(=O)c2ccc(F)cc2)CC1	0	7	3	-7	-2	0
Cc1cccc(NS(=O)(=O)c2ccc(C)c(C(=O)NCc3ccccn3)c2)c1	-1	-9	2	0	0	-2
O=C(Nc1ccccc1Cl)N1CCCN(c2nc(-c3ccccc3)ns2)CC1	38	-18	13	23	0	-21
Cc1cc(C)cc(OCC(=O)Nc2ccc(N3CCN(C(=O)c4ccco4)CC3)cc2)c1	33*	-8	13	-2	-1	-23
COc1cc(OC)cc(C(=O)NC(C(=O)NNC(=O)CN(C)S(=O)(=O)c2ccc(C)cc2)C(C)C)c1 (stereo not drawn)	3	-13	-1	-4	-6	-1
CCOC(=O)C(=O)N(C)c1c(CC)nc2c(OCc3ccccc3C)cccn12	-22	18	0	-15	-9	14
Cc1ccc2c(CC(=O)NCC3(N4CCOCC4)CCCCC3)coc2c1C	14	1	0	0	-1	3
CCc1cc(C(=O)Nc2ncccc2O)sc1C	-2	7	1	-6	-3	4
CCCCOc1ccc(S(=O)(=O)N2CCN(c3ccc(N4CCN(CC)CC4)nn3)CC2)cc1	-7	5	2	-8	-5	-5
Cc1ccccc1CN(C)CCc1ccccn1	-4	1	0	-9	-2	8
CSc1nnnn1CCn1nnnc1SC	-1	-10	-1	36*	-3	-3
COC(=O)c1sc2nc(CSc3nc4ccc(C)cc4[nH]3)[nH]c(=O)c2c1C	11	-5	0	5	-3	-6
O=C1N/C(=C/c2ccc(N3CCOCC3)o2)C(=O)N1c1cccc(Cl)c1	14	-10	0	29*	-3	-9
CCN(CC)c1ccc(/C=C(/C#N)c2nc3ccc(C)cc3[nH]2)c(OC(C)C)c1	52*	-14	39*	50*	31*	-25
Cc1nc2c(s1)sc1ccccc12	-4	-9	0	24*	-5	1
